A word on the inhibition: it is the relative decrease from the control value, in per cent.

In all, about 360,000 compounds went through this assay and about 510 (0.14%) were called active. The sample as a whole holds a higher share of actives than the screen did. Unmarked numbers belong to inactive results.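 How the source made its calls: active means mean normalized replicate activity at least 40 and at least half of replicates scoring 40 or more; inconclusive means only one of the two criteria met; inactive means mean below 40 and under half of replicates reaching 40.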

Sequence of DNA repair and recombination protein RAD54-like (Homo sapiens) (Q92698 whole entry, looked up): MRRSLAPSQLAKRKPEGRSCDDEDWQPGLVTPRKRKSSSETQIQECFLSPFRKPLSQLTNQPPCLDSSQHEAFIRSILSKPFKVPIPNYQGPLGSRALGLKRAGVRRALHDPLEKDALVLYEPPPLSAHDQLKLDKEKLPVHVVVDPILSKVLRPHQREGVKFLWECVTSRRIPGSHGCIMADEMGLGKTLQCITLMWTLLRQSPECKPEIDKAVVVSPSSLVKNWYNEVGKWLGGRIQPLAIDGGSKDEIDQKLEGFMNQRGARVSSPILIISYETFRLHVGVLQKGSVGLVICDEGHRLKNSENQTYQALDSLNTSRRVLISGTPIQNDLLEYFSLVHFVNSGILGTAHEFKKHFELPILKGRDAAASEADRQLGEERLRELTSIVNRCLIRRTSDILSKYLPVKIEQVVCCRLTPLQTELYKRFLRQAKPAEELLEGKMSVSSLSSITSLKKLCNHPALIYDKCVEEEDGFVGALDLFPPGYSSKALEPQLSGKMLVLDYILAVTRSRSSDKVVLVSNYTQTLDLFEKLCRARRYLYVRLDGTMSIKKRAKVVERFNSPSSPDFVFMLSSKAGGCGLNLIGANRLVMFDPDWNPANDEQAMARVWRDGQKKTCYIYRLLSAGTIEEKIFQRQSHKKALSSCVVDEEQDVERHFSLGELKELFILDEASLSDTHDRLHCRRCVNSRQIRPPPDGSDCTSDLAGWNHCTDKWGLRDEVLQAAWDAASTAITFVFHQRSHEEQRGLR

The test has as its target DNA repair and recombination protein RAD54-like (Homo sapiens) (UniProt Q92698). As to the kind of experiment: RAD54 Holliday junction migration blockers – biochemical, fluorescence, single point, primary screen (AID 602329).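 Further: 0% = median of neutral control wells and 100% = median of positive control wells; inhibitors cause a drop in the FAM fluorescence signal.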 As to conditions: RAD54 Holliday junction branch migration, FAM/BHQ fluorescence; at 10.4 µM; active compounds read high.
As to `CCCNC(=O)[C@H]1[C@H](CO)[C@H]2Cn3c(cccc3=O)[C@H]2N1Cc1ccccc1Cl`, the inhibition is -3.26%. As for `CNC[C@H]1Oc2cc(C#Cc3ccccc3)ccc2S(=O)(=O)N([C@@H](C)CO)C[C@@H]1C`, the figure is 1.19%. Under `CCCNC(=O)N(C)C[C@@H]1Oc2ncc(-c3cccc(C#N)c3)cc2C(=O)N([C@@H](C)CO)C[C@H]1C` stands 7.71%; under `CO[C@@H](CN(C)C(=O)c1ccc2c(c1)OCO2)[C@@H](C)CN([C@H](C)CO)S(=O)(=O)c1ccccc1`, 2.31%; under `CN1c2ccc(-c3ccccc3)cc2[C@@H]2[C@@H](CCN2C(=O)c2ccccc2F)[C@@H]1CO`, 4.56%. Consider `O=C1CCN(CCCc2ccccc2)CCN1CCO`, for which the inhibition was -1.44%. As for `CCOc1ccc(OCCSc2nc3ccccc3n2CC(=O)O)cc1`, the figure is -7.61%; as for `CO[C@@H](CN(C)S(=O)(=O)c1cccc(Cl)c1)[C@H](C)CN([C@H](C)CO)S(=O)(=O)c1cccc(Cl)c1`, 1.71%; as for `CCC(=O)N(C)C[C@H]1Oc2ncc(C#C[C@@H](C)O)cc2C(=O)N([C@@H](C)CO)C[C@H]1C`, 0.495%. Under `COc1ccc(NC(=O)Nc2ccc3c(c2)CC(=O)N([C@@H](C)CO)C[C@H](C)[C@H](CN(C)C(=O)Nc2ccc4c(c2)OCO4)O3)cc1` stands -3.32%; under `COc1cccc(C#Cc2ccc([C@H]3[C@@H](CO)N(C(=O)c4ccccn4)[C@H]3C#N)cc2)c1`, -3.06%; under `CN1CCN(C(=O)C[C@H]2C[C@H]3c4cc(NC(=O)C5CCC5)ccc4O[C@H]3[C@H](CO)O2)CC1`, 6.76%. Under `C/C=C/c1ccc2c(c1)O[C@H](CN(C)C(=O)CN(C)C)[C@H](C)CN([C@@H](C)CO)S2(=O)=O` stands -12.5%; under `COc1cccc(C(=O)Nc2ccc3c(c2)C(=O)N(C)[C@@H]2CC[C@@H](CC(=O)NCCCN4CCOCC4)O[C@@H]2CO3)c1`, 8.84%.

Regarding `O=C(c1cccnc1)N1CCCCN2[C@@H](CO)[C@H](c3ccc(C#Cc4ccccc4)cc3)[C@@H]2C1`, the inhibition is 1.81%.

For `CO[C@@H]1CN(C)C(=O)c2cc(NS(=O)(=O)c3ccc(Cl)cc3)ccc2OC[C@H](C)NC[C@@H]1C`, the inhibition is -8.54%. Under `COc1cccc(NC(=O)N2C[C@@H](O)COC[C@@H]3O[C@@H](CC(=O)NC4CCC4)CC[C@H]32)c1` stands -4.41%. On to `Cc1ccc(S(=O)(=O)Nc2ccc3c(c2)C(=O)N([C@@H](C)CO)C[C@H](C)[C@@H](CN(C)C(=O)Nc2ccc(F)cc2)OCCCC[C@H](C)O3)cc1`, for which the inhibition was 8.58%. In the case of `CO[C@@H]1CN(C)C(=O)c2ccc(NS(C)(=O)=O)cc2OC[C@H](C)NC[C@H]1C`, the inhibition is 0.663%. On to `CC(OC(=O)c1ccc(S(=O)(=O)N2CCOCC2)cc1)c1ccccc1` (stereo not drawn), for which the inhibition is 0.166%. In the case of `Cc1ccc(S(=O)(=O)N(C)C[C@@H]2Oc3ccc(NC(=O)Nc4ccc5c(c4)OCO5)cc3C(=O)N([C@@H](C)CO)C[C@@H]2C)cc1`, the inhibition is 2.81%. Under `Cc1ccc2nc3c(cc(C(=O)NCCc4ccccc4)c(=N)n3CC3CCCO3)c(=O)n2c1` (stereo not drawn) stands 12.1%; under `O=C(Nc1cccc(Cl)c1)c1cc([N+](=O)[O-])ccc1N1CCN(CCO)CC1`, -11.1%; under `COC(=O)c1c(NC(=O)c2ccc(S(=O)(=O)N3CCOCC3)cc2)sc2c1CCN(C(C)C)C2`, 75% (active). As for `Cc1cccc(N(C)C(=O)c2cc3c(=O)[nH]c4ccc(C)cc4c3s2)c1`, the figure is -5.82%; as for `CCCC#Cc1ccc2c(c1)O[C@H](CN(C)C(=O)c1ccncc1)[C@H](C)CN([C@H](C)CO)S2(=O)=O`, 12.3%; as for `COCCCn1c(C(=O)NC2CCCCC2)cc2c(=O)n3cccc(C)c3nc21`, -1.16%. Turning to `CC(=O)N(C)C[C@@H]1Oc2cc(C#Cc3ccccc3F)ccc2S(=O)(=O)N([C@@H](C)CO)C[C@@H]1C`, the inhibition was -0.527%.

Turning to `CN1C(=O)c2cc(NS(=O)(=O)c3ccc(Cl)cc3)ccc2OC[C@@H]2O[C@H](CC(=O)O)CC[C@@H]21`, the inhibition was -1.23%.

For the molecule `C=CC(=O)Nc1ccc(Nc2ccnc(Nc3ccc(N4CCN(C)CC4)cc3)n2)cc1`, the inhibition is 81.2% (active). As to `O=C(NCCCN1CCOCC1)c1cc(-c2cccc(O)c2)on1`, the inhibition is 10.7%. For `COc1ccc(NC(=O)Nc2ccc3c(c2)C(=O)N([C@H](C)CO)C[C@@H](C)[C@H](CN(C)Cc2ccccc2)O3)cc1`, the inhibition is 22.5%. For `COc1cccc(NC(=O)Nc2ccc3c(c2)C(=O)N(C)C[C@@H](OC)[C@H](C)CN(CC2CC2)[C@H](C)CO3)c1`, the inhibition is 8.71%. As for `CCC(=O)N1C[C@@H](C)[C@@H](OC)CN(C)C(=O)c2ccc(NC(=O)c3ccccc3)cc2OC[C@H]1C`, the figure is -5.42%; as for `CC1CCN(C(=O)CCNC(=O)c2ccccc2)CC1`, -8.53%; as for `COc1ccc(NC(=O)N(C)C[C@H]2OCc3ccccc3-c3ccccc3C(=O)N([C@H](C)CO)C[C@@H]2C)cc1`, -9.7%. As for `COc1cccc2sc3cc(NCC[C@@H]4CCCN4C)ccc3c(=O)c12`, the figure is 94% (active); as for `O=C(COC(=O)CCCN1C(=O)c2cccc3cccc(c23)C1=O)NC1CCS(=O)(=O)C1` (stereo not drawn), -5.27%.

These data come from PubChem BioAssay AID602329 (Broad Institute, 2012).
